Reference: PubChem BioAssay AID741 (SRMLSC, 2007)
Records with an inconclusive call do not appear. Calls of active or inactive are those of the source. Rule as the data show it: active = toxicity enhancement factor above about 0.054; inconclusive = between about 0.00067 and that limit; inactive = weaker than that.

Test: MRP-overexpressing cell chemosensitization – dose response (AID 741)
Conditions: MRP-overexpressing cells, viability with/without cytotoxic drug; slope difference: measured here: slope difference tox minus reversal, stronger effect = higher value; toxicity enhancement factor: stronger effect = higher value; viability: measured here: viability series, compound alone, at 10 µM, stronger effect = lower value

Row | SMILES | slope difference | toxicity enhancement factor | viability [%]
1 | CCCn1c(=O)[nH]c(=O)c2[nH]cnc21 | -0.568 | -0.0054 (inactive) | 101
2 | CCc1cccc2c3c([nH]c12)C(CC)(CC(=O)O)OCC3 (stereo not drawn) | -0.174 | -0.0019 (inactive) | 92.5
3 | Cc1nc(N2CCN(C)CC2)c2sc(=S)n(-c3ccccc3)c2n1 | 2.3 | 0.0596 (active) | 64
4 | COc1ccc(C(=O)Nc2nc3ccccc3[nH]2)cc1OC | -0.0153 | -0.0002 (inactive) | 87.3
5 | CC(C(=O)O)c1cccc(C(=O)c2ccccc2)c1 (stereo not drawn) | -1.03 | -0.0105 (inactive) | 92.4
6 | COc1ccc(/C=C/C(=O)Nc2ccccc2C(=O)O)cc1OC | -1.07 | -0.0098 (inactive) | 95.7
7 | Cc1ccc(N2C(N)=C(C#N)C(c3cccnc3)C3=C2CC(C)(C)CC3=O)cc1 (stereo not drawn) | 2.48 | 0.0915 (active) | 57.5
8 | Cc1ccc(/C=N/Nc2nc(Cl)c(Cl)cc2Cl)s1 | -0.0549 | -0.0006 (inactive) | 99.8
9 | CCCCNc1c2c3c(cccc3n(C)c1=O)C(=O)c1ccccc1-2 | -4.84 | -0.0634 (inactive) | 32.4
10 | CCCNS(=O)(=O)c1ccc(NC(=O)c2ccccn2)cc1 | -0.0969 | -0.001 (inactive) | 99.5
11 | CCN(C(=O)c1cn(C)c(=O)c2cc(OC)c(OC)cc12)c1cc(OC)ccc1OC | 4.18 | 0.129 (active) | 77.9
12 | COCC(C)OC(=O)C(C#N)c1nc2ccccc2nc1N1CCN(Cc2ccccc2)CC1 (stereo not drawn) | -0.109 | -0.0013 (inactive) | 89.3
13 | COC(=O)c1ccccc1NC(=O)c1cccs1 | -0.205 | -0.0023 (inactive) | 87.5
14 | COc1ccc2cc([C@H](C)C(=O)O)ccc2c1 | -0.665 | -0.0066 (inactive) | 96.6
15 | COC(=O)C(C)Sc1nnc2n(-c3cccc(C)c3)c(=O)c3c4c(sc3n12)CCCC4 (stereo not drawn) | 2.9 | 0.061 (active) | 85.9
16 | N#Cc1ccc(CSc2nnc(-c3cccs3)n2-c2ccccc2)cc1 | -0.904 | -0.0117 (inactive) | 79

Row | SMILES | slope difference | toxicity enhancement factor | viability [%]
17 | c1ccc(N2CCN(c3ccccc3)C2c2ccncc2)cc1 | 3.19 | 0.0739 (active) | 82.9
18 | Cn1ccnc1-c1nc2ccccc2[nH]c1=O | -0.138 | -0.0015 (inactive) | 92.3
19 | CC(C(=O)O)c1ccc(N2Cc3ccccc3C2=O)cc1 (stereo not drawn) | -0.182 | -0.0019 (inactive) | 98.6
20 | CSc1nnc(-c2cc3ccccc3cc2O)n1C | -0.153 | -0.0016 (inactive) | 101
21 | Cc1ccc(-c2nc3ncccn3c2NC2CCCCC2)o1 | 2.81 | 0.0632 (active) | 79.5
22 | O=C(CSc1nnnn1-c1ccccc1)N1CCc2ccccc21 | -1.04 | -0.0102 (inactive) | 85.8
23 | CCOC(=O)Nc1ccc(S(=O)(=O)Nc2nccc(C)n2)cc1 | -0.237 | -0.0025 (inactive) | 97.4
24 | Cc1nc(C)c(C)nc1C | -0.412 | -0.004 (inactive) | 98.8
25 | CC(C)CCn1c(=O)c2ccccc2n2c(CN(C)Cc3ccccc3)nnc12 | 2.35 | 0.0598 (active) | 82.3
26 | CC(C(=O)O)c1ccc(-c2ccccc2)c(F)c1 (stereo not drawn) | -0.412 | -0.0042 (inactive) | 89
27 | CCCCSc1nnc2n(CCc3ccccc3)c(=O)c3c4c(sc3n12)COC(C)(C)C4 | 5.29 | 0.189 (active) | 84.4
28 | CC(Cc1ccc(O)c(O)c1)C(C)Cc1ccc(O)c(O)c1 (stereo not drawn) | -0.864 | -0.009 (inactive) | 86.2
29 | Cc1nn(C)c(C)c1NC(=O)CSc1nc(C2CC2)nc2c1cnn2-c1ccccc1 | -1.07 | -0.0298 (inactive) | 27.3
30 | CN1C(C(=O)Nc2ccccn2)=C(O)c2sccc2S1(=O)=O | -0.669 | -0.0064 (inactive) | 103
31 | Cc1ccc(CN(C(=O)c2ccco2)C(C(=O)NC2CCCC2)c2ccc(N3CCOCC3)cc2)cc1 (stereo not drawn) | 2.19 | 0.0523 (active) | 72.9
